Source: PubChem BioAssay AID720597 (Broad Institute, 2013)
Potency and affinity values are given separately. Unmarked numbers belong to inactive results.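 Rule for the calls: active = fitted half-maximal dose no more than twice the top valid tested dose, for compounds that lower signal; inconclusive = fit invalid, or curve flat with activity between -70 and -30; inactive = potency past limit, curve flat within ±30, or signal increasing.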

Molecular target: NAD-dependent protein deacylase sirtuin-5, mitochondrial (Homo sapiens) (UniProt Q9NXA8)
Test: blockers of sirtuin-5 peptide desuccinylation – biochemical, fluorescence imaging, cherry-pick, set 6, dose response (AID 720597);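 note: lower AMC signal can also come from blocking the trypsin step; 0% = median of neutral control wells and -100% = median of positive control wells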
Settings: Purified SirT5, succinyl-peptide-AMC/trypsin fluorescence; series mostly up to 15 µM; activity change, negative = inhibition: at the top concentration

Sequence of NAD-dependent protein deacylase sirtuin-5, mitochondrial (Homo sapiens) (Q9NXA8 whole entry, looked up): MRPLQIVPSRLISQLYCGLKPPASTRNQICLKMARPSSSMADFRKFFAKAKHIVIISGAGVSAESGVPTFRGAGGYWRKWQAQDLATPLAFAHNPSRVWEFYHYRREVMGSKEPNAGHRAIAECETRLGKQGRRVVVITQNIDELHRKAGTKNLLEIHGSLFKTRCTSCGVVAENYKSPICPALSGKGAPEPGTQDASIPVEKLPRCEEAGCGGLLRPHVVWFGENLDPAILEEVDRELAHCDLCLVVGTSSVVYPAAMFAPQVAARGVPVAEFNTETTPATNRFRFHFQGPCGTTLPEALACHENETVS

Row | Structure (SMILES) | activity change, negative = inhibition [%]
1 | O=C(C[C@H]1CC[C@@H](NS(=O)(=O)c2ccccc2)[C@@H](CO)O1)NCc1ccncn1 | 27.1
2 | C[C@H]1CN([C@@H](C)CO)C(=O)c2cccc(NC(=O)c3ccncc3)c2O[C@@H]1CN(C)S(C)(=O)=O | 19.2
3 | CCNC(=O)C[C@H]1CC[C@@H]2[C@H](COC[C@H](O)CN2C(=O)Nc2ccc(C(F)(F)F)cc2)O1 | -20.2
4 | COc1cccc(CNC(=O)C[C@H]2CC[C@@H]3[C@@H](COc4ccc(NC(=O)c5cccs5)cc4C(=O)N3C)O2)c1 | 5.59
5 | CCNC(=O)C[C@H]1CC[C@H]2[C@@H](COc3ccc(NS(=O)(=O)c4ccccc4C)cc3C(=O)N2C)O1 | -7.91
6 | C[C@H]1CN([C@@H](C)CO)C(=O)Cc2cc(NC(=O)Nc3ccc(F)cc3)ccc2O[C@@H]1CN(C)C | -9.38
7 | O=S(=O)(c1ccc(F)cc1)N1CCCCN2[C@H](CO)[C@@H](c3ccc(-c4ccccc4F)cc3)[C@H]2C1 | -9.98
8 | Cc1ccc(-c2ccc3c(c2)O[C@@H](CN(C)Cc2ccccn2)[C@H](C)CN([C@@H](C)CO)S3(=O)=O)cc1 | -10.8
9 | C[C@H](CO)N1C[C@H](C)[C@@H](CN(C)Cc2ccc(C(=O)O)cc2)Oc2ccc(NS(=O)(=O)c3ccc(Cl)cc3)cc2C1=O | 5.79
10 | COc1ccc(S(=O)(=O)N(C)C[C@H]2OCCCC[C@H](C)Oc3ccc(NS(=O)(=O)c4ccc(Cl)cc4)cc3C(=O)N([C@H](C)CO)C[C@H]2C)cc1 | -2.51
11 | Cc1cccc(-c2ccc([C@@H]3[C@@H](CO)N4C(=O)CN(S(=O)(=O)c5cccc(F)c5)C[C@@H]34)cc2)c1 | 5.16
